Screens as filed in PubChem.
aSyn 5UTR act – Activators via SNCA 5'UTR binding, MLPCN; alpha-synuclein 5'UTR reporter, activators screen; activity score, % (tested at 7.5 µM), hits read low; 300,000 tested, 7.1% active; in the data active = activity score below about -60%
Large screens that a line does not name were inactive. These entries were drawn from the full list.

Cc1ccc(Nc2n[nH]c(C)c2[N+](=O)[O-])c(C)c1	aSyn 5UTR act -66
COc1ccc(Cc2nc(-c3ccccc3)no2)cc1	aSyn 5UTR act -176
Cc1ccc(C2=N/C(=C\N(C)C)C(=O)O2)cc1	aSyn 5UTR act -144.4
CC(C)CCSc1nc(N2CCOCC2)c2c(c1C#N)CC(C)(C)OC2	none
O=c1c2ccc([N+](=O)[O-])cc2ncn1CCOc1ccccc1	aSyn 5UTR act -69
N/C(=N\OC(=O)c1cccc([N+](=O)[O-])c1)c1cccnc1	aSyn 5UTR act -189.3
COc1ccc(-c2cn3cc(Cl)ccc3n2)cc1OC	aSyn 5UTR act -239.0
CCN(CC)CCn1c(=N)n(CC(=O)c2ccc(C)cc2)c2ccccc21	aSyn 5UTR act -125.0
O=C(NC(=S)NC1CCCCCC1)c1cncc(Br)c1	aSyn 5UTR act -168
N/C(=N\OC(=O)Nc1ccccc1)c1ncc(C(F)(F)F)cc1Cl	aSyn 5UTR act -115
Cc1cccc2nc(CSc3ccc(Cl)cc3)cn12	aSyn 5UTR act -118
O=C(Nc1ccc(-c2nc3cc(Cl)ccc3o2)cc1)C1CCCO1 (stereo not drawn)	aSyn 5UTR act -81.0
COc1cccc(-c2nc3ccc(C(=O)N4CCCC(O)C4)cc3o2)c1 (stereo not drawn)	aSyn 5UTR act -91.3
Cc1ccc(C(=O)O/N=C(\N)c2ccc(Br)cc2)cc1C	aSyn 5UTR act -135.8
c1cc2c(cc1C1CCCCC1)c1c3n2CCCNC3CCC1 (stereo not drawn)	none
Cc1ccc(OCC(=O)c2c[nH]c3ccccc23)c([N+](=O)[O-])n1	aSyn 5UTR act -67.0
COc1cc2nc(Nc3ccc(C)c(Cl)c3)nc(N)c2cc1OC	none
CCc1nc(-c2ccc(-c3ccc(OC)cc3)nc2OC)no1	aSyn 5UTR act -132
CC[n+]1c(/C=C/c2ccc(OC(C)=O)c(OC)c2)ccc2ccccc21	aSyn 5UTR act -72
Cc1ccc(-c2ccc(SCC(=O)Nc3nonc3C)nn2)cc1	aSyn 5UTR act -87.0
Cc1cc(NC(=O)c2ccc3c(c2)OCCO3)ccc1NC(=O)c1ccco1	aSyn 5UTR act -66.2
Cn1c(SCc2ccccc2[N+](=O)[O-])nnc1-c1cccnc1	aSyn 5UTR act -68
Cc1cccc(NC(=S)NNC(=O)c2ccc3c(c2)OCO3)c1	aSyn 5UTR act -211
CC(=O)Nc1ccc(/C=C/c2ccc3c([N+](=O)[O-])cccc3n2)cc1	aSyn 5UTR act -164
CCc1ccc(/C=C2\SC(=S)N(CCCC(=O)Nc3ccc(C(=O)O)cc3)C2=O)cc1	none
O=[N+]([O-])c1ccccc1-c1ccc(C(=S)N2CCCCC2)o1	aSyn 5UTR act -107
COc1ccc(OCC(=O)Nc2cccc(NC(=O)COc3ccc(OC)cc3)n2)cc1	aSyn 5UTR act -135.6
COc1ccc(C(C#N)N2N=C(c3ccccc3)CC2c2ccccc2)cc1OC (stereo not drawn)	aSyn 5UTR act -182
CC1(C)C=Cc2cc(-c3coc4cc(O)cc(O)c4c3=O)cc(O)c2O1	aSyn 5UTR act -149
CCC(C)c1ccc(OCC(=O)Nc2ccc(Cl)cn2)cc1 (stereo not drawn)	aSyn 5UTR act -72.3
Cc1ccc(NC(=O)c2ccc(OCC3CCCO3)cc2)cc1 (stereo not drawn)	aSyn 5UTR act -123
Cc1ccc(S(=O)(=O)CC(=O)c2ccc3c(c2)OCCO3)cc1	aSyn 5UTR act -70
COc1ccc(C(=O)NC(=S)NNC(=O)c2ccc3ccccc3n2)cc1	none
Brc1ccc(-c2nc(-c3ccccn3)no2)o1	none
COC(=O)Cc1c(C)c2ccc(OC3CCCCC3=O)c(C)c2oc1=O (stereo not drawn)	aSyn 5UTR act -65.1
Cc1ccc2nc3c(cc(C(N)=S)c(=N)n3CCCOC(C)C)c(=O)n2c1	aSyn 5UTR act -64
O=[N+]([O-])c1cccc(-c2cnc3ccccc3n2)c1	aSyn 5UTR act -93
CCOc1ccc(NC(=S)c2ccc3ccccc3n2)cc1	aSyn 5UTR act -67
Cc1c(C(=O)NCCc2ccccc2)oc2ccccc12	aSyn 5UTR act -68.8
Fc1ccc(CNc2ccccn2)cc1	aSyn 5UTR act -78
C/C(=N\NC(=O)Nc1ccccc1)c1ccccc1	aSyn 5UTR act -80
COc1ccc(C(=O)Nc2ccc(N3CCCCC3)cc2)cc1Br	aSyn 5UTR act -63
Cc1ccc(NC(=O)c2ccc(OC(=O)COc3ccc(Cl)c(C)c3)cc2)cc1	aSyn 5UTR act -115
Cc1ccc(Nc2nc3ccccc3c(=O)[nH]2)cc1C	aSyn 5UTR act -194.9
Cc1ccc(C(=O)Nc2cccc(O)c2)cc1S(=O)(=O)N1CCCCCC1	aSyn 5UTR act -139.0
O=C(c1ccc(OC(F)(F)F)cc1)c1ncc[nH]1	aSyn 5UTR act -83
Clc1ccc(CN=C2Nc3ccccc3CS2)cc1	aSyn 5UTR act -182
Fc1ccc(-n2nnc(-c3cnc4ccccc4c3)n2)cc1	none
CCN1CCN(/C=N/c2nc(C)cs2)CC1	aSyn 5UTR act -83.0
CC1=Nn2c(nc3sc4c(c3c2=O)CCCC4)SC1	aSyn 5UTR act -141.9
COc1ccc(Cn2c(SCc3ccccc3C)nc3cc(OC)c(OC)cc3c2=N)cc1	none
Cc1c(C(=O)NCc2ccoc2)oc2ccc3c(c12)C(=O)CC(C)(C)O3	aSyn 5UTR act -464.0
FC(F)(F)c1nnc2c(Sc3ccccc3)nc3ccccc3n12	aSyn 5UTR act -103
COc1cc2nc(Nc3ccc(C)c(C)c3)nc(N)c2cc1OC	aSyn 5UTR act -131.3
CCn1nnc(NC(=O)c2cc3ccccc3o2)n1	aSyn 5UTR act -168.0
CN1CCN(CCCOc2ccc(-c3ccccc3)cc2)CC1	aSyn 5UTR act -63.5
O=C(Nc1ccc(F)cc1F)c1csc(-c2cccs2)n1	aSyn 5UTR act -270.1
O=C1CN(c2nc(-c3cccs3)nc3sc4c(c23)CCCC4)CCN1	aSyn 5UTR act -109
COC(=O)c1ccc(NC(=O)Nc2ccccc2F)cc1	aSyn 5UTR act -95.3
CC1(C)CC(=O)c2c(O)cc(OCc3ccc(Br)cc3)cc2O1	aSyn 5UTR act -165
COc1ccc(-c2ccc(-c3noc(C(C)C)n3)c(OC)n2)cc1	aSyn 5UTR act -96
CCN(CC)C(=O)c1cc2sc3ccccc3c2s1	aSyn 5UTR act -134
CC(C)c1ccc(N(CC(=O)NCCSC(C)(C)C)S(C)(=O)=O)cc1	aSyn 5UTR act -83.5
Clc1ccc(SCc2cn3ccccc3n2)cc1	aSyn 5UTR act -148
Cc1cccc(C)c1OCC(=O)Nc1ccc2c(c1)OCCO2	aSyn 5UTR act -158
CC1OC(Nc2ccc(N=Nc3ccccc3)cc2)C(O)C(O)C1O (stereo not drawn)	aSyn 5UTR act -63.2
O=C(COc1ccccc1)NC1CCCCCCC1	aSyn 5UTR act -67
COC(=O)N1CCc2c(sc(NC(=O)C3COc4ccccc4O3)c2C(N)=O)C1 (stereo not drawn)	aSyn 5UTR act -136.7
CCc1ccc(C(=O)Nn2cnc3ccccc3c2=O)cc1	aSyn 5UTR act -150
COc1ccc(Nc2nnc(SCC3CCCO3)s2)cc1 (stereo not drawn)	aSyn 5UTR act -104.7
Cc1nc(-c2ccc(NC(=O)c3ccco3)cc2)cs1	none
O=[N+]([O-])c1cccc(CSc2nc3ccccc3[nH]2)c1	aSyn 5UTR act -69.7
O=C(c1cc(-c2ccc(Br)cc2)on1)N1CCCC1	aSyn 5UTR act -109
CC(=O)c1c(C)[nH]c(C(=O)OCc2ccc(F)cc2Cl)c1C	aSyn 5UTR act -68
Cc1ccc2c(c1)sc1nc(=O)n(-c3ccccc3)c(=O)n12	aSyn 5UTR act -68.4
O=c1c2ccccc2c(C=Nc2ccc(O)cc2)c(O)n1Cc1ccccc1	aSyn 5UTR act -110.7
CC(=O)N/N=C(/C)c1ccc(NC(=O)c2csc(C)c2C)cc1	aSyn 5UTR act -113
COCCNC(=O)c1nc2ccccc2s1	aSyn 5UTR act -83
CCn1cc([N+](=O)[O-])c(C(=O)Nc2ccc3c(c2)OCCO3)n1	aSyn 5UTR act -69
O=C(Nc1nccs1)c1ccc(COc2ccccc2)o1	aSyn 5UTR act -113.2
COc1ccc(NCC(=O)Nc2ccccc2C#N)cc1Cl	aSyn 5UTR act -67.9
O=C(CCc1ccccc1)Nc1cccnc1Cl	aSyn 5UTR act -63.9
Cc1cccc(Oc2nc(-c3ccccn3)nc3ccccc23)c1	aSyn 5UTR act -111.5
